Laboratory results: PubChem BioAssay
Values joined by “and” are separate entries in the source; they are usually repeats but may differ in a detail not shown here. Equal values may be shown once.

target: Fibroblast growth factor 2 (Homo sapiens) (UniProt P09038); test: FGF2 binders on small-molecule microarrays, primary screen, biochemical, small-molecule microarray, 635/667 nm fluorescence (AID 1133); conditions: small-molecule microarray binding, FGF2, fluorescence 635/667; higher = more signal
Sequence (P09038 whole entry, looked up): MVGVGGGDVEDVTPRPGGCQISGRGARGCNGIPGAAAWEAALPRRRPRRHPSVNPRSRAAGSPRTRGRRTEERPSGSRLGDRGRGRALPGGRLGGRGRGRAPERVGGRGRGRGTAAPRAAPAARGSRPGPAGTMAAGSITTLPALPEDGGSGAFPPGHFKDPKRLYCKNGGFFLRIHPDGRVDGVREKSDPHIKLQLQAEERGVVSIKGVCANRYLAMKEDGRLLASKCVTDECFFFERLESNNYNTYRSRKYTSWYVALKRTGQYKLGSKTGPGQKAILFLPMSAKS

| Compound | composite z-score |
| --- | --- |
| C=CCN(CCCCC)C(=O)C(c1cccs1)N(CCOCCO)C(=O)/C=C\C(=O)O (configuration not stated) | -1.77 and -1.79 |
| CC(C)CCN1CCc2nc(-c3ccccc3)c3c(c2C1)CO[C@@H](C)C3 | 0.528 |
| C=CCN(CCCC)C(=O)C1N(c2ccc(CCO)cc2)C(=O)C2C(C(=O)O)C3C=CC21O3 (configuration not stated) | -0.893 and -2.56 |
| C=C[C@H](OC)[C@@H](O)c1ccc(OCCO)cc1 | -1.92 and -0.492 |
| C=C[C@H](C)[C@H](O)c1ccc(O)c2ccccc12 | -0.671 and 1.31 |
| COC(=O)C1=C(C)N(Cc2ccccc2)[C@]23O[C@](C(=O)OC)(C(=O)N2[C@@H]1c1ccccc1)[C@H]1C(=O)N(c2ccccc2)C(=O)[C@H]13 | 0.562 and 0.626 |
| CN1C(=O)C2CC=C([C@H]3Oc4ccccc4S(=O)(=O)N4CCC[C@@H]34)CC2C1=O (some centres not stated) | -0.19 and -0.132 |
| CC(C)=NOC[C@@H](O)COCc1ccco1 | 0.782 |
| CCOC(=O)NN=C1C[C@@H](O)[C@@H](O)[C@@H]2[C@@H]3C(=O)N(Cc4ccccc4)C(=O)[C@@H]3CC[C@@H]12 | 0.371 |
| COC(=O)C1=C(C)N(Cc2ccccc2)[C@]23O[C@](C(=O)OC)(C(=O)N2[C@@H]1c1ccccc1)[C@H]1CCCC(=O)[C@H]13 | 0.349 and 0.456 |
| C#CCCCON=C1C[C@@H](O)[C@@H](O)[C@@H]2[C@@H]3C(=O)N(C4CCCCC4)C(=O)[C@@H]3CC[C@H]12 | 0.0951 |
| C=C[C@@H](OC)[C@H](O)c1ccc(OC)c(O)c1 | 0.731 and 0.0203 |
| CC(C)=NOCc1ccc(-c2cn([C@@H]3COC[C@H]3O)nn2)cc1 | 0.299 |
| CO[C@@H]1C=CCC(=O)N2CCC[C@H]2C(=O)OC[C@H](C)C(=O)OC[C@H]1C | 0.109 |
| CCCCCN1CC=CC23O[C@@H]4C=CCCOC(=O)C4[C@H]2C(=O)N(C(C)CO)[C@@H]3C1=O (some centres not stated) | -0.387 and -1.17 |
| COC(=O)[C@@]1(Cc2ccc(OC)cc2)[C@H]2c3cc(C(=O)N(C)C)n(Cc4ccc(O)c(OC)c4)c3C[C@H]2CN1C(=O)c1ccccc1 | -0.913 and -0.134 |
| C=CCN(Cc1ccccc1)C(=O)C(c1cccs1)N(C(=O)/C=C\C(=O)O)c1ccc(CCO)cc1 (configuration not stated) | -1.78 and -1.47 |
| CCN1C(=O)[C@H]2[C@H]3[C@H](O)[C@H](O)CC(=NOC)[C@@H]3CC[C@H]2C1=O | -0.0102 |
| C[N+](C)(C)CCCCNC(=O)[C@@H]1C[C@@H]2C(=O)N[C@@H](CCCC[N+](C)(C)C)C(=O)N2[C@@H]1c1cccc(OCCO)c1 | 1.94 and 1.9 |
| CO[C@H]1COC(=O)CC=C[C@H](C)[C@H](OC)COC(=O)[C@@H](C)COC(=O)CC=C[C@@H]1C | 0.651 and 0.402 |
| Cc1cc2c(nc1C)CCCN2CC(O)CN1CCCc2nc(-c3ccc(Br)cc3)ccc21 (configuration not stated) | 0.953 and 0.871 |
| COC(=O)C1=C(C)N(Cc2ccccc2)C2=C(C(=O)c3ccccc3)[C@H](c3ccccc3)[C@@](O)(C(=O)OC)C(=O)N2[C@@H]1c1ccccc1 | 0.442 and 0.433 |
| C#CCN1C(/C=C/c2ccccc2)C(=O)OC[C@H]1c1ccccc1 (some centres not stated) | 0.441 and 1.07 |
| COC(=O)[C@@]1(Cc2ccccc2)[C@H]2c3cc(C(=O)N(C)C)n(Cc4ccc(C)c(F)c4F)c3C[C@H]2CN1C(=O)c1ccccc1 | -0.824 and -0.149 |
| CCOC(=O)[C@@H]1CC2O[C@]23C[C@@H]1C(=O)N1CCC[C@@H]1[C@H]3O[Si](C)(C)C(C)(C)C (some centres not stated) | 0.0471 and 1.14 |
| C=CCN(CCCCC)C(=O)C(c1cccs1)N(C(=O)/C=C\C(=O)O)c1ccc(CCO)cc1 (configuration not stated) | -1.54 and -1.4 |
| CC(CO)N1C(=O)[C@@H]2C3C(=O)OCCC=C[C@H]3OC23C=CCN(c2ccc4ccccc4c2)C(=O)[C@@H]13 (some centres not stated) | -1.53 and -0.879 |
